Reference: PubChem BioAssay AID1159580 (chemical genetic matrix, 2015)
Screen size: about 5,500 compounds; about 2,000 (36%) were called active. About 18% were inconclusive and are not listed. Rule as the data show it: active = normalized growth mostly below about 0.91 (no sharp cut-off); inconclusive = no clear call, values can overlap the other calls; inactive = mostly above about 0.92. The list shows a part of the results.

Experiment: chemical genetic growth profiling, strain panel (AID 1159580);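 also: tested at 20 µM; growth read once vehicle control cultures reached saturation at 30 °C; 1 = growth at the plate median or of vehicle wells; lower values mean less growth of the strain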
Conditions: growth OD
[1] = S. cerevisiae deletion strains, locus YDL101C, strain DUN1, hits give low values
[2] = S. cerevisiae deletion strains, locus YHR030C, strain SLT2, hits give low values
[3] = S. cerevisiae deletion strains, locus YGR078C, strain PAC10, hits give low values
[4] = S. cerevisiae deletion strains, locus YNL153C, strain GIM3, hits give low values
[5] = S. cerevisiae deletion strains, locus YAL013W, strain DEP1, hits give low values
[6] = S. cerevisiae deletion strains, locus YBR229C, strain ROT2, hits give low values
[7] = S. cerevisiae deletion strains, locus YDR150W, strain NUM1, hits give low values
[8] = S. cerevisiae deletion strains, locus YEL061C, strain CIN8, hits give low values
[9] = S. cerevisiae deletion strains, locus YHR087W, strain rtc3, hits give low values
[10] = S. cerevisiae deletion strains, locus YJR043C, strain POL32, hits give low values
[11] = S. cerevisiae deletion strains, locus YJR075W, strain HOC1, hits give low values
[12] = S. cerevisiae deletion strains, locus YLR039C, strain RIC1, hits give low values
[13] = S. cerevisiae deletion strains, locus YLR058C, strain SHM2 (second series), hits give low values
[14] = S. cerevisiae deletion strains, locus YLR085C, strain ARP6, hits give low values
[15] = S. cerevisiae deletion strains, locus YLR262C, strain YPT6, hits give low values
[16] = S. cerevisiae deletion strains, locus YML094W, strain GIM5, hits give low values
[17] = S. cerevisiae deletion strains, locus YMR219W, strain ESC1, hits give low values
[18] = S. cerevisiae deletion strains, locus YMR263W, strain SAP30, hits give low values
[19] = S. cerevisiae deletion strains, locus YNL298W, strain CLA4 (second series), hits give low values
[20] = S. cerevisiae deletion strains, locus YNL322C, strain KRE1, hits give low values
[21] = S. cerevisiae deletion strains, locus YNR030W, strain Alg12, hits give low values
[22] = S. cerevisiae deletion strains, locus YPL055C, strain LGE1, hits give low values
[23] = S. cerevisiae deletion strains, locus YPL241C, strain CIN2, hits give low values
[24] = S. cerevisiae deletion strains, locus YPR135W, strain CTF4, hits give low values

Measured: normalized growth

S=C(NCc1cccs1)Nc1cc(Cl)cc(Cl)c1
inactive: S. cerevisiae deletion strains, locus YAR019C, strain CDC15, hits give low values 0.942 | S. cerevisiae deletion strains, locus YBL105C, strain PKC1, hits give low values 0.947 | S. cerevisiae deletion strains, locus YBR135W, strain CKS1, hits give low values 0.936 | S. cerevisiae deletion strains, locus YBR136W, strain MEC1, hits give low values 0.945 | S. cerevisiae deletion strains, locus YBR160W, strain CDC28, hits give low values 0.944 | S. cerevisiae deletion strains, locus YDL017W, strain CDC7, hits give low values 0.955 | S. cerevisiae deletion strains, locus YDL028C, strain MPS1, hits give low values 0.944 | [1] 0.979 | S. cerevisiae deletion strains, locus YDL108W, strain KIN28, hits give low values 0.947 | S. cerevisiae deletion strains, locus YDL132W, strain cdc53, hits give low values 0.962 | S. cerevisiae deletion strains, locus YDL214C, strain PRR2, hits give low values 0.912 | S. cerevisiae deletion strains, locus YDR052C, strain DBF4, hits give low values 0.96 | S. cerevisiae deletion strains, locus YDR054C, strain cdc34, hits give low values 0.967 | S. cerevisiae deletion strains, locus YDR226W, strain ADK1, hits give low values 0.955 | S. cerevisiae deletion strains, locus YDR477W, strain SNF1, hits give low values 0.894 | S. cerevisiae deletion strains, locus YER123W, strain YCK3, hits give low values 0.848 | S. cerevisiae deletion strains, locus YER133W, strain GLC7, hits give low values 0.867 | S. cerevisiae deletion strains, locus YFL009W, strain cdc4, hits give low values 0.928 | S. cerevisiae deletion strains, locus YFL029C, strain CAK1, hits give low values 0.936 | S. cerevisiae deletion strains, locus YFR003C, strain YPI1, hits give low values 0.948 | S. cerevisiae deletion strains, locus YFR019W, strain FAB1, hits give low values 0.95 | S. cerevisiae deletion strains, locus YFR028C, strain CDC14, hits give low values 0.959 | S. cerevisiae deletion strains, locus YGR040W, strain KSS1, hits give low values 0.891 | S. cerevisiae deletion strains, locus YGR052W, strain FMP48, hits give low values 0.964 | S. cerevisiae deletion strains, locus YGR092W, strain DBF2, hits give low values 0.739 | [2] 0.988 | S. cerevisiae deletion strains, locus YHR079C, strain IRE1, hits give low values 0.961 | S. cerevisiae deletion strains, locus YHR082C, strain KSP1, hits give low values 0.901 | S. cerevisiae deletion strains, locus YHR205W, strain SCH9, hits give low values 0.946 | S. cerevisiae deletion strains, locus YIL147C, strain SLN1, hits give low values 0.949 | S. cerevisiae deletion strains, locus YJL095W, strain BCK1, hits give low values 0.958 | S. cerevisiae deletion strains, locus YJL128C, strain PBS2, hits give low values 0.892 | S. cerevisiae deletion strains, locus YJL157C, strain FAR1, hits give low values 0.879 | S. cerevisiae deletion strains, locus YJR016C, strain ILV3, hits give low values 0.948 | S. cerevisiae deletion strains, locus YJR066W, strain TOR1 (second series), hits give low values 0.874 | S. cerevisiae deletion strains, locus YJR066W, strain TOR1, hits give low values 0.917 | S. cerevisiae deletion strains, locus YKL048C, strain ELM1, hits give low values 0.953 | S. cerevisiae deletion strains, locus YKL067W, strain YNK1, hits give low values 0.902 | S. cerevisiae deletion strains, locus YKL101W, strain HSL1, hits give low values 0.923 | S. cerevisiae deletion strains, locus YKL193C, strain SDS22, hits give low values 0.937 | S. cerevisiae deletion strains, locus YKL203C, strain TOR2, hits give low values 0.944 | S. cerevisiae deletion strains, locus YLR113W, strain HOG1, hits give low values 0.912 | S. cerevisiae deletion strains, locus YLR133W, strain CKI1, hits give low values 0.931 | S. cerevisiae deletion strains, locus YLR403W, strain SFP1, hits give low values 0.898 | S. cerevisiae deletion strains, locus YML070W, strain DAK1, hits give low values 0.883 | S. cerevisiae deletion strains, locus YMR001C, strain CDC5, hits give low values 0.941 | S. cerevisiae deletion strains, locus YMR205C, strain PFK2 (second series), hits give low values 0.918 | S. cerevisiae deletion strains, locus YMR277W, strain FCP1, hits give low values 0.934 | S. cerevisiae deletion strains, locus YNL006W, strain LST8, hits give low values 0.944 | S. cerevisiae deletion strains, locus YNL020C, strain ARK1, hits give low values 0.906 | S. cerevisiae deletion strains, locus YNL161W, strain CBK1, hits give low values 0.946 | S. cerevisiae deletion strains, locus YNL183C, strain NPR1, hits give low values 0.928 | S. cerevisiae deletion strains, locus YNL207W, strain RIO2, hits give low values 0.928 | S. cerevisiae deletion strains, locus YNL222W, strain SSU72, hits give low values 0.93 | S. cerevisiae deletion strains, locus YNL307C, strain MCK1 (second series), hits give low values 0.935 | S. cerevisiae deletion strains, locus YOL078W, strain AVO1, hits give low values 0.934 | S. cerevisiae deletion strains, locus YOL136C, strain PFK27, hits give low values 0.897 | S. cerevisiae deletion strains, locus YOR061W, strain CKA2, hits give low values 0.872 | S. cerevisiae deletion strains, locus YOR119C, strain RIO1, hits give low values 0.936 | S. cerevisiae deletion strains, locus YOR231W, strain MKK1, hits give low values 1.01 | S. cerevisiae deletion strains, locus YOR329C, strain SCD5, hits give low values 0.949 | S. cerevisiae deletion strains, locus YPL031C, strain PHO85, hits give low values 0.865 | S. cerevisiae deletion strains, locus YPL153C, strain RAD53, hits give low values 0.862 | S. cerevisiae deletion strains, locus YPL204W, strain HRR25, hits give low values 0.878 | S. cerevisiae deletion strains, locus YPL209C, strain IPL1, hits give low values 0.942 | S. cerevisiae deletion strains, locus YPL256C, strain CLN2, hits give low values 0.961 | S. cerevisiae deletion strains, locus YPR025C, strain CCL1, hits give low values 0.949 | S. cerevisiae deletion strains, locus YPR106W, strain ISR1, hits give low values 0.948 | S. cerevisiae deletion strains, locus YPR111W, strain DBF20, hits give low values 0.952 | S. cerevisiae deletion strains, strain NNK1, hits give low values 0.959 | S. cerevisiae deletion strains, strain TSCII, hits give low values 0.936

COc1cc([C@@H]2c3cc4c(cc3[C@H](O)C3COC(=O)[C@@H]32)OCO4)cc(OC)c1OC (stereo partly specified)
inactive: S. cerevisiae deletion strains, locus YAL040C, strain CLN3, hits give low values 1.06 | S. cerevisiae deletion strains, locus YCL061C, strain MRC1 (second series), hits give low values 0.999 | S. cerevisiae deletion strains, locus YDR363W, strain ESC2, hits give low values 1 | S. cerevisiae deletion strains, locus YER002W, strain NOP16, hits give low values 1.02 | [3] 1.02 | [4] 1.04 | S. cerevisiae deletion strains, locus YNL175C, strain NOP13, hits give low values 1.02 | S. cerevisiae deletion strains, locus YNL197C, strain WHI3, hits give low values 1 | S. cerevisiae deletion strains, locus YNL224C, strain SQS1, hits give low values 1 | S. cerevisiae deletion strains, locus YOR083W, strain WHI5 (second series), hits give low values 1

CC(=N/O)/C(C)=C/c1ccc(Cl)cc1
active: [5] 0.8 | [6] 0.822 | [1] 0.835 | [8] 0.648 | [3] 0.752 | S. cerevisiae deletion strains, locus YGR229C, strain SMI1, hits give low values 0.898 | [2] 0.165 | [9] 0.785 | [10] 0.824 | [11] 0.521 | [12] 0.327 | [13] 0.848 | [14] 0.164 | [15] 0.311 | [16] 0.712 | [17] 0.855 | [18] 0.837 | [4] 0.852 | [19] 0.441 | [20] 0.885 | [21] 0.555 | S. cerevisiae deletion strains, locus YOL006C, strain TOP1, hits give low values 0.305 | [22] 0.56 | [23] 0.502 | [24] 0.231
inactive: [7] 0.847

C/C(=N/O)c1ccn(S(=O)(=O)c2ccc(Cl)cc2)c1
inactive: [5] 0.998 | [6] 1.02 | S. cerevisiae deletion strains, locus YCL061C, strain MRC1, hits give low values 1.05 | [1] 1.03 | S. cerevisiae deletion strains, locus YDL134C, strain PPH21, hits give low values 1 | [7] 0.891 | [8] 0.983 | [3] 1.01 | [2] 1.02 | [9] 0.992 | [10] 1.05 | [11] 1.02 | S. cerevisiae deletion strains, locus YKL190W, strain CNB1, hits give low values 0.995 | [12] 1.04 | [13] 0.978 | [14] 0.99 | [15] 1.04 | [16] 1.02 | [17] 0.996 | [18] 0.998 | S. cerevisiae deletion strains, locus YNL128W, strain TEP1, hits give low values 1 | [4] 1.05 | [19] 1.02 | [20] 0.983 | [21] 1 | [22] 0.989 | [23] 1 | [24] 1.06 | S. cerevisiae strains, strain wild type, hits give low values 1.01
